Rows were chosen to be rich in hits. Some 1.5% of all compounds tested hit in one or more screens of this group.
Mtb hypoxia rep: Mtb hypoxia fluorescent reporter inhibition; M. tuberculosis hypoxia-regulated fluorescent reporter, fluorescence; fluorescence inhibition, % (test concentration not listed); 0.1% of 300,000 active; in the data active = fluorescence inhibition mostly above about 23%, no sharp cut-off; inactive = mostly below about 17%
PrPC surface inh: cell surface PrPC inhibition, primary TR-FRET screen. TR-FRET read-out. AID 720596. inhibition, % at 13.8 µM. P04156. 0.43% of 370,000 active; in the data active = inhibition above about 24%
SARS 3CLpro inh-1: SARS-CoV 3CLpro protease inhibition; P0C6X7; 0.14% of 290,000 active; recombinant SARS-CoV 3CLpro, quenched FRET peptide cleavage; inhibition, % at 6 µM; in the data active = inhibition above about 12%
MazF activator: MazEF (E. coli) toxin RNase activation; 0.32% of 350,000 active; activation, % at 20 µM; P0AE70; FAM/BHQ RNA-DNA oligo cleavage fluorescence, 5 h; AID 504720; in the data active = activation above about 50%
Target sequence (P0AE70 whole entry, looked up): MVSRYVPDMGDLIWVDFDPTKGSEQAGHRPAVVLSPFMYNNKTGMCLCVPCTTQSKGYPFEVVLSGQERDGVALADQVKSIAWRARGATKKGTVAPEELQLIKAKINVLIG
PrP 5UTR inh: suppresses PrP 5' UTR mRNA reporter expression; cell-based PrP 5' UTR mRNA reporter, plate reader; inhibition, % (no concentration beside the values); 0.35% of 340,000 active; AID 488862; in the data active = inhibition above about 52%
VHR inh abs: DUSP3 (human) phosphatase inhibition. P51452. recombinant VHR phosphatase, pNPP absorbance. inhibition, % at 13.3 µM. 0.52% of 290,000 active; in the data active = inhibition above about 50%
Target sequence (P51452 whole entry, looked up): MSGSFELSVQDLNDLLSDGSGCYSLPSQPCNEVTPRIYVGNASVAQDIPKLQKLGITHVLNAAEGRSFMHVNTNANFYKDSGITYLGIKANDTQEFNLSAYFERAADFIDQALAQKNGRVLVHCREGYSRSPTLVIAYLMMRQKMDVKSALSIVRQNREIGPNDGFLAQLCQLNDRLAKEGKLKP
SARS 3CLpro inh-2: confirmation of SARS coronavirus 3C-like protease inhibitors; shares compounds with SARS 3CLpro inh-1; QFRET protease activity assay, 3CLpro; inhibition, % at 6 µM; 36% of 380 active; AID 1879; in the data active = inhibition above about 13%
Hits are given with their value; 0 = inactive; - = no result given.

SMILES | Mtb hypoxia rep | PrPC surface inh | SARS 3CLpro inh-1 | MazF activator | PrP 5UTR inh | VHR inh abs | others
O=C(NN=Cc1ccccn1)c1ccccc1 | 0 | - | - | - | - | -
CCOC(=O)[C@]12Cc3ccc(C)cc3[C@H]1N(C1CCCCC1)C(=O)c1ccccc12 | - | 33 | - | - | - | -
Cn1c(SCC(=O)Nc2ccc(NC(=O)c3ccccc3)cc2)nnc1-c1ccncc1 | 0 | 0 | 0 | 0 | 0 | 52
NC(=O)NN=Cc1cccs1 | 0 | - | - | - | - | -
CN1C(=O)/C(=C\c2ccc(N3CCCCC3)o2)C(=O)NC1=S | - | 0 | 0 | 0 | 0 | 0
C=CCc1cccc2cc(C(=O)Nc3ccc(CC(=O)O)cc3)c(=O)oc12 | 0 | 0 | 0 | 0 | 0 | 52
Cc1c(C(=O)N2CCCCC2)c(S(=O)(=O)N(C)Cc2ccccc2)c(C)n1C | 0 | 0 | 0 | 0 | 0 | 54
CN1/C(=C\C=O)C(C)(C)c2ccccc21 | 0 | 0 | 0 | 0 | 0 | 0
Cc1nc(-c2ccc(S(=O)(=O)N3CCN(c4ccccc4)CC3)cc2)co1 | 0 | 0 | 12.4 | 0 | 0 | 0 | SARS 3CLpro inh-2=0
Nc1nc(-c2ccccc2)c(-c2ccccc2)n1N | 0 | 0 | 0 | 0 | 0 | 0
COc1ccccc1NCc1nc2ccccc2n1C | - | 0 | - | - | - | -
COc1ccccc1NN=C(C#N)C(=N)N1CCOCC1 | 0 | - | - | - | - | -
CC(C)OP(=O)(OC(C)C)C1(NS(=O)(=O)c2ccc(Cl)cc2)C=C(Cl)C(=O)C(Cl)=C1 | 0 | 0 | 17.0 | 0 | 0 | 0 | SARS 3CLpro inh-2=0
Cc1ccc(S(=O)(=O)NN=Cc2cn(CC(N)=O)c3ccccc23)cc1 | 0 | - | - | - | - | -
CCC1CCCCN1S(=O)(=O)c1ccc([N+](=O)[O-])cc1 (stereo unspecified) | 0 | 0 | 0 | 0 | 0 | 51
CN1OC[C@@H]2CN(C(=O)C(C)(C)C)[C@H](c3cccc(N4CCOCC4)c3)C[C@@H]21 | - | 0 | - | 0 | 0 | -
O=C(CCl)N1N=C(c2cccs2)CC1c1ccco1 (stereo unspecified) | 0 | 0 | 38.5 | 0 | 0 | 0 | SARS 3CLpro inh-2=83.4
O=C1C=C(c2cccc3c2oc2ccccc23)CC(c2ccc(F)cc2)C1 (stereo unspecified) | 0 | - | - | - | - | -
CC(O)[C@@]1(O)CCC2C3CCC4CC(O)CC[C@]4(C)C3=CC[C@@]21C (stereo partly specified) | 0 | - | - | - | - | -
CC(=NNc1cc(C)nc(NCc2ccccc2)n1)c1cccc([N+](=O)[O-])c1 | 0 | - | - | - | - | -
COc1ccc(C=NN2C(=N)SCC2=O)cc1 | 0 | - | - | - | - | -
COc1cc(-c2cc(-c3ccccc3)nc(SCC(=O)Nc3nccs3)c2C#N)cc(OC)c1OC | 0 | 0 | 0 | 0 | 0 | 0
CCOc1ccc(N(CC(=O)Nc2ccc(CC)cc2)S(=O)(=O)c2c(C)[nH]c(=O)[nH]c2=O)cc1 | 0 | 0 | 14.5 | 0 | 0 | 0 | SARS 3CLpro inh-2=0
COc1ccc(C=NNC(=O)C(=CNc2nccc(C)n2)NC(=O)c2ccccc2)cc1 | 0 | - | - | - | - | -
CC(C)OCCCn1c(=O)c2ccccc2n2c(CCC(=O)NC3CCN(Cc4ccccc4)CC3)nnc12 | 0 | 0 | 0 | 0 | 0 | 53
SMILES | Mtb hypoxia rep | PrPC surface inh | SARS 3CLpro inh-1 | MazF activator | PrP 5UTR inh | VHR inh abs | others
CC(NC(=O)c1nc[nH]c1C(=O)N1CCN(C(=O)OC(C)(C)C)CC1)c1ccccc1 (stereo unspecified) | 0 | - | - | - | - | -
CN(Cc1ccc(F)cc1)S(=O)(=O)c1nnc(NC(=O)c2ccccc2Br)s1 | 0 | 0 | 12.7 | 0 | 0 | 0 | SARS 3CLpro inh-2=0
COC(=O)[C@@H](Cc1c[nH]c2ccccc12)NC(=O)c1cc(=O)[nH]c2ccccc12 | 0 | 0 | 13.6 | 0 | 0 | 0 | SARS 3CLpro inh-2=0
CC(CC(=O)Nc1ccc(C)c(Cl)c1)=NNC(=O)C1CCCCC1 | 0 | - | - | - | - | -
O=C1NC(=O)C(=Cc2cn(CCOc3ccc4c(c3)OCO4)c3ccccc23)C(=O)N1 | - | - | 0 | 528.2 | 0 | 0
CC(C)(C)OC(=O)[C@H](Cc1ccccc1)NC(=O)c1[nH]cnc1C(=O)N[C@@H](Cc1ccccc1)C(=O)OCc1ccccc1 | - | 0 | 12.7 | 0 | 0 | 0 | SARS 3CLpro inh-2=0
CSc1nc2ccc3nc(NC(=O)c4ccc(Cl)s4)sc3c2s1 | - | - | 0 | 0 | 0 | 53
Oc1cc(O)cc(/C=C/c2ccc(O)c(O)c2)c1 | - | 0 | - | 118 | 0 | -
Cc1ccc(N=Cc2ccc(O)cc2O)cc1F | 0 | 0 | 0 | 194 | 0 | 0
COc1ccc(CN(CC(=O)NCc2ccccc2)C(=O)CCC(=O)Nc2cc(C)ccn2)cc1 | 0 | 0 | 0 | 0 | 0 | 52
Cc1c(C(=O)N(CCO)Cc2ccccc2)oc2c(F)cccc12 | 0 | 0 | 0 | 0 | 0 | 56
O=C(O)c1ccc(NC2=CC(=NS(=O)(=O)c3ccccc3)c3ccccc3C2=O)cc1 | 0 | - | - | - | - | -
Cc1ccc(C)c(N2CCN(C(=O)CCS(=O)(=O)c3ccc4c(c3)NC(=O)C(C)S4)CC2)c1 (stereo unspecified) | 0 | 0 | 12.9 | 0 | 0 | 0 | SARS 3CLpro inh-2=0
Cc1ccc2nc(NCCc3ccc(Cl)cc3)c3nncn3c2c1 | 0 | 0 | 0 | 80 | 0 | 0
Cc1ccc(OCC(=O)N/N=C\c2c(C)[nH]n(-c3ccccc3)c2=O)c([N+](=O)[O-])c1 | - | 0 | 0 | 0 | 0 | 56.2
CCOC(=O)Cc1csc(NC(=S)NC(=O)c2ccc(F)cc2)n1 | - | 0 | 0 | 0 | 0 | 0
O=C(O)C=Cc1ccc(S(=O)(=O)NCc2ccco2)cc1 | 0 | - | - | - | - | -
COc1ccc(N(C)S(=O)(=O)c2cccc(C(=O)Nc3nc4ccccc4[nH]3)c2)cc1 | 0 | 0 | 0 | 0 | 0 | 0
Nc1c(C(O)(C(F)(F)F)C(F)(F)F)cc(C(O)(C(F)(F)F)C(F)(F)F)c2ccccc12 | 0 | - | 14.4 | 0 | 0 | 0 | SARS 3CLpro inh-2=0
O=C(CSc1nnc(-c2ccco2)o1)NCCc1ccccc1 | 38 | 0 | - | 0 | 0 | -
O=C(NN=Cc1cc2cc3c(cc2nc1Cl)OCCO3)c1ccccc1O | 0 | - | - | - | - | -
COc1ccc(/C=C2/SC(=S)N(c3ccc(S(=O)(=O)Nc4nccs4)cc3)C2=O)cc1 | 0 | 0 | 0 | 0 | 0 | 0
Cc1snc(S(=O)(=O)/C(C#N)=N/Nc2cccc(C(F)(F)F)c2)c1C#N | - | - | 15 | 0 | 0 | 0 | SARS 3CLpro inh-2=0
COc1ccccc1OCCNC(=O)c1cc(=O)[nH]c2ccccc12 | 0 | 0 | 62.1 | 0 | 0 | 0 | SARS 3CLpro inh-2=65.2
CC(=O)Nc1ccc(NC(=O)CSc2ncnc3sc(C)c(C)c23)cc1 | 0 | 0 | 0 | 0 | 0 | 0
SMILES | Mtb hypoxia rep | PrPC surface inh | SARS 3CLpro inh-1 | MazF activator | PrP 5UTR inh | VHR inh abs | others
COc1ccc(-n2cc3c(-c4cccc(Br)c4)nnc(C)c3n2)cc1 | - | 0 | 0 | 52 | 0 | 0
COc1cc(C(=O)Nc2cc(S(=O)(=O)N3CCOCC3)ccc2N2CCOCC2)cc(OC)c1C | 0 | 0 | - | 0 | - | -
COc1ccccc1C(=O)Nc1nc(-c2ccc(S(=O)(=O)N3CCOCC3)cc2)cs1 | 0 | 25 | 0 | 0 | 0 | 0
CC(O)C1CNC(=O)C(=O)N1CCCCC1CCCCC1 (stereo unspecified) | 0 | - | - | - | - | -
CN1C(=O)/C(=C/c2ccc(N3CCCCCC3)o2)C(=O)NC1=S | 45 | 0 | 0 | 0 | 0 | 0
Cn1cc(Cl)c(C(=O)NN=Cc2ccc3c4c(cccc24)CC3)n1 | 0 | - | - | - | - | -
O=C(Cn1nnc2ccccc21)c1ccc(Cl)cc1 | 0 | 0 | 34.7 | 0 | 0 | 0 | SARS 3CLpro inh-2=35.0
O=C(NCc1ccc(F)cc1)c1cccc2c1C(=O)c1ccc(N3CCC(Cc4ccccc4)CC3)cc1S2(=O)=O | 0 | 0 | - | 0 | 0 | -
CC1=NN(c2ccccc2)C(=O)/C1=C/C=C/C=C/N(C)C | 63 | 0 | 0 | 0 | 0 | 0
CCN(c1ccccc1)S(=O)(=O)c1nnc(NC(=O)c2ccccc2OC)s1 | 0 | 0 | 12.7 | 0 | 0 | 0 | SARS 3CLpro inh-2=0
COC(=O)C1=C(C)N(Cc2ccccc2)C(=NCc2cc(OC)c(OC)c(OC)c2)NC1c1ccccc1 (stereo unspecified) | 0 | - | - | - | - | -
